From paper PMC4336329 (PLoS ONE, 2015)
About 14,000 (4.5%) of roughly 310,000 compounds showed an effect of 50% or more. The effect is printed as a negative number. Many of the other results were omitted from the sample, so strong results are more common in it than they were.

target: human ether-à-go-go-related gene (hERG) potassium channel (human, UniProt Q12809); assay: primary screen, population patch clamp on CHO cells stably expressing hERG; higher = less effect of the substance
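Note: peak tail current of the secondary pulse compared with the same well before compound.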

Sequence of human ether-à-go-go-related gene (hERG) potassium channel (Q12809 whole entry, looked up): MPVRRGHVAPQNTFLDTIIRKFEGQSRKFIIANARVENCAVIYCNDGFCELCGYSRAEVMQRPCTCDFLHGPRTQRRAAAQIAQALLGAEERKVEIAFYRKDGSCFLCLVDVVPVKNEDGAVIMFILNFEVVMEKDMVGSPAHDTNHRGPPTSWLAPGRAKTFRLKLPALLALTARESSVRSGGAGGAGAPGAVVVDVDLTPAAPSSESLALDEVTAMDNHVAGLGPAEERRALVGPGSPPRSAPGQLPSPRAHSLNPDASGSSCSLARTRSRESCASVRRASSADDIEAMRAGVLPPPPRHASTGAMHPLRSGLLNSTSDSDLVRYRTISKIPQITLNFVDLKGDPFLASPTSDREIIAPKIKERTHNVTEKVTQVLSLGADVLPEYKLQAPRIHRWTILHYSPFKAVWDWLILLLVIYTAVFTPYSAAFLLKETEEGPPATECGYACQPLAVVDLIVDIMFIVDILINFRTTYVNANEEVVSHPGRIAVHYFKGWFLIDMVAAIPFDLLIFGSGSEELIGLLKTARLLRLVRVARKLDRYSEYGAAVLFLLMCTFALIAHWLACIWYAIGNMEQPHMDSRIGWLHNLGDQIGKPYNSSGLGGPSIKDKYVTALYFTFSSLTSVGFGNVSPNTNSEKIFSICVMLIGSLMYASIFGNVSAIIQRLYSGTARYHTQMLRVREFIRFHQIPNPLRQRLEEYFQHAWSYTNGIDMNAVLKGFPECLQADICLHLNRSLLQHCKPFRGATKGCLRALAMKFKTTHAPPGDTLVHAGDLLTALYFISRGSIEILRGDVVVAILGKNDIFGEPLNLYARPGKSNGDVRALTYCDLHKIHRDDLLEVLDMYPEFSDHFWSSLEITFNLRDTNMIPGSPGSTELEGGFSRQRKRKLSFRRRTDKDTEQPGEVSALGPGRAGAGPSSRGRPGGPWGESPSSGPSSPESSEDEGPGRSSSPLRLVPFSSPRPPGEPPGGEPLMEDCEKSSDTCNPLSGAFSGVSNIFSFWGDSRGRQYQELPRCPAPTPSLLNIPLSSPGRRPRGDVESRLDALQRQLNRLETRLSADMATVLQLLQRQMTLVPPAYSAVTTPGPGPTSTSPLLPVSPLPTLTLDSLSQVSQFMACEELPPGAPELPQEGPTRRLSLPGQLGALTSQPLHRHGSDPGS

Compared with O=C(c1noc2c1CCCC2)N1CCc2c([nH]c3ccccc23)C1c1ccccn1 (centres unmarked), COc1ccccc1C(=O)n1nc(-c2ccccc2)nc1N is higher in “hERG current change (%, negative = inhibition) at 10uM” value: -7.65% for the first, 0.335% for the second.

Compared with O=C(Nc1ccccn1)N1CCOCC1, CN1CCN(CCC(=O)Nc2ccccc2Cl)CC1 is lower in “hERG current change (%, negative = inhibition) at 10uM” value: 15.1% for the first, -1.75% for the second.

Going from O=C(CN1CCN(c2ccc(F)cc2)CC1)Nc1ccc(S(=O)(=O)N2CCOCC2)cc1 to O=C(CN1CCN(S(=O)(=O)c2ccc(Br)cc2)CC1)Nc1ccc2c(c1)OCCO2, the “hERG current change (%, negative = inhibition) at 10uM” value falls from 0.845% to -27.9%.

Going from Cc1cc(C)cc(-n2nnc(C(=O)NCc3ccco3)c2N)c1 to COc1cc(OC)cc(C(=O)NC(C)c2cnn(-c3ccccc3C)c2C)c1 (centres unmarked), the “hERG current change (%, negative = inhibition) at 10uM” value rises from -29.8% to -1.48%.

First: O=C(Cn1nnc(-c2ccccc2NC(=O)c2ccco2)n1)Nc1ccccc1
Second: CCN(CC(=O)Nc1ccccc1C(=O)Nc1ccccc1)Cc1nc2ccccc2c(=O)[nH]1
The “hERG current change (%, negative = inhibition) at 10uM” value of the first is higher: 16.1% for the first, -75.6% for the second.

First: COc1cc(/C=C/C(=O)Nc2nnc(CC(C)C)s2)cc(OC)c1OC
Second: COc1cc(C(=O)NC(C)c2cnn(-c3ccccc3C)c2C)cc(OC)c1OC (centres unmarked)
The “hERG current change (%, negative = inhibition) at 10uM” value of the first is higher: -27.8% for the first, -51% for the second.

Going from CCN1CCN(c2ccc(NC(=O)c3cc4ccccc4cc3OC)cc2C)CC1 to O=C(CCN1CCN(c2ccccc2F)CC1)Nc1ccccc1Cl, the “hERG current change (%, negative = inhibition) at 10uM” value rises from -48.7% to -2.49%.

Compared with C(=C\c1ccco1)/c1nc2ccccc2[nH]1, CCN(CC(=O)Nc1ccccc1Br)Cc1nc2ccccc2c(=O)[nH]1 is lower in “hERG current change (%, negative = inhibition) at 10uM” value: 8.91% for the first, -22.3% for the second.

Compared with O=C(c1cc2ncc(CCCl)cn2n1)N1CCCCCC1, Cl.O=C(CCN1CCCCCC1)Nc1ccccc1F is lower in “hERG current change (%, negative = inhibition) at 10uM” value: 8.53% for the first, -4.4% for the second.

Going from Cc1cccc(C)c1N1CCc2cn[nH]c21 to Cc1ccccc1-n1ncc(C(C)NC(=O)c2ccccc2)c1C (centres unmarked), the “hERG current change (%, negative = inhibition) at 10uM” value falls from 8.17% to -4.33%.

First: CC1=NN(C(N)=S)C(=O)C1N=Nc1cccc(Cl)c1 (centres unmarked)
Second: CC(C)OC(=O)CSc1nnc(-c2ccc(Cl)cc2Cl)o1
The “hERG current change (%, negative = inhibition) at 10uM” value of the first is higher: 17.2% for the first, -7.24% for the second.

First: CN(C)S(=O)(=O)c1ccc2c(c1)C(=NO)c1cc(S(=O)(=O)N(C)C)ccc1-2
Second: CC(C)c1ccc(S(=O)(=O)N2CCN(CC(=O)Nc3ccc4c(c3)OCO4)CC2)cc1
The “hERG current change (%, negative = inhibition) at 10uM” value of the first is higher: 14.7% for the first, -13.9% for the second.

First: OCCNc1nc(Cl)nc(NCc2ccco2)n1
Second: O=C(CCSc1nc(-c2ccco2)cc(C(F)(F)F)n1)NCC1CCCO1 (centres unmarked)
The “hERG current change (%, negative = inhibition) at 10uM” value of the first is higher: 8.89% for the first, -8.69% for the second.

First: CCc1ccccc1NC(=O)COC(=O)c1c(C)nsc1NC
Second: CC(C)[C@H](NC(=O)OCc1ccccc1)C(=O)OCC(=O)Nc1ccc(N2CCOCC2)cc1
The “hERG current change (%, negative = inhibition) at 10uM” value of the first is higher: -2.87% for the first, -15.1% for the second.

Going from CCN(CC(=O)Nc1ccccc1-c1ccccc1)Cc1nc2ccccc2c(=O)[nH]1 to COc1ccc(N(Cc2ccccc2)S(=O)(=O)c2cc(C(=O)O)ccc2Cl)cc1, the “hERG current change (%, negative = inhibition) at 10uM” value rises from -23.4% to 5.3%.

First: O=C1CCC(=O)N1OCCCOc1ccccc1
Second: O=C(CN1CCN(S(=O)(=O)c2ccccc2)CC1)Nc1ccc2c(c1)OCO2
The “hERG current change (%, negative = inhibition) at 10uM” value of the first is higher: -2.09% for the first, -44.1% for the second.

Compared with COC(=O)c1[nH]c2ccc(Cl)cc2c1NC(=O)C1CC1, CC1(C)Cc2c(cnn2-c2ccc(F)cc2)C(NC(=O)C2CCC2)C1 (centres unmarked) is lower in “hERG current change (%, negative = inhibition) at 10uM” value: 17.1% for the first, -79.2% for the second.

Going from C/C(N)=C(/C#N)C(=O)COC(=O)C1CCC(C(C)(C)C)CC1 (centres unmarked) to CC(C)C(NC(=O)OCc1ccccc1)C(=O)OCC(=O)N1C(C)CCCC1C (centres unmarked), the “hERG current change (%, negative = inhibition) at 10uM” value rises from -7.3% to 4.95%.

First: O=c1[nH]c(C2CCN(S(=O)(=O)c3ccccc3)CC2)nc2c1nnn2Cc1c(F)cccc1Cl
Second: O=C(CCN1CCN(CC(=O)Nc2ccccc2Cl)CC1)Nc1ccccc1F
The “hERG current change (%, negative = inhibition) at 10uM” value of the first is higher: -2.84% for the first, -69.1% for the second.

Compared with CCOC(=O)c1[nH]c2c(c1C)C(=O)CC(c1ccc(OC)c(OC)c1)C2 (centres unmarked), COc1ccc(C)cc1NC(=O)c1ccc2c(SCC(=O)O)c3c(nc2c1)CCCC3 is higher in “hERG current change (%, negative = inhibition) at 10uM” value: -9.84% for the first, 10.9% for the second.

Compared with O=C(CCN1CCN(CC(=O)Nc2ccccc2F)CC1)Nc1ccccc1F, O=C(CN1CCN(c2ccccc2F)CC1)Nc1ccccc1F is higher in “hERG current change (%, negative = inhibition) at 10uM” value: -65.4% for the first, -1.86% for the second.

Going from CC(C)C(NC(=O)c1ccccc1)C(=O)OCC(=O)N1CCN(c2ccccc2)CC1 (centres unmarked) to CC(C)[C@H](NC(=O)OCc1ccccc1)C(=O)OCC(=O)N1CCN(c2ccccc2)CC1, the “hERG current change (%, negative = inhibition) at 10uM” value falls from -2.47% to -58.3%.

Going from CC(C)[C@H](NC(=O)OCc1ccccc1)C(=O)OCC(=O)N1CCN(c2ccc(F)cc2)CC1 to CC(C)C(NC(=O)OCc1ccccc1)C(=O)OCC(=O)N1CCCCC1 (centres unmarked), the “hERG current change (%, negative = inhibition) at 10uM” value rises from -75.3% to -7.36%.

CCOC(=O)N1CCN(C(=O)CN(C2CCCCC2)S(=O)(=O)c2ccc(F)cc2)CC1 and CC(=O)N1CCC(C(=O)NC2CC(C)(C)Cc3c2cnn3-c2ccc(F)cc2)CC1 (centres unmarked) are the same in “hERG current change (%, negative = inhibition) at 10uM” value: -25.3% for the first, -25.3% for the second.

Going from O=C(Nc1cc(S(=O)(=O)N2CCOCC2)ccc1N1CCOCC1)c1cnccn1 to O=C(CN1CCN(S(=O)(=O)c2ccc(Cl)cc2)CC1)Nc1ccc2c(c1)OCCO2, the “hERG current change (%, negative = inhibition) at 10uM” value rises from -42.7% to -5.94%.

Going from CC(C)(C)C(=O)NC(=S)Nc1ccccc1C(=O)NC1CCCCC1 to Nn1c(SCc2ccccc2)nnc1C1CCCCC1, the “hERG current change (%, negative = inhibition) at 10uM” value rises from -18% to 7.68%.

First: O=C(CN1CCN(S(=O)(=O)c2ccc(Cl)cc2)CC1)Nc1ccc2c(c1)OCO2
Second: O=C(CN1CCN(S(=O)(=O)c2ccc(Br)cc2)CC1)Nc1ccc2c(c1)OCO2
The “hERG current change (%, negative = inhibition) at 10uM” value of the first is lower: -65% for the first, -62.4% for the second.

First: CCCc1nnc(SCC(=O)Nc2ccc(OC)cc2)o1
Second: COCC(=O)NC1CC(C)(C)Cc2c1cnn2-c1ccc(F)cc1 (centres unmarked)
The “hERG current change (%, negative = inhibition) at 10uM” value of the first is higher: 28.8% for the first, -64.9% for the second.

Compared with CC1(C)Cc2c(cnn2-c2ccc(F)cc2)C(NC(=O)C(C)(C)O)C1 (centres unmarked), COC(=O)CCC(=O)NC1CC(C)(C)Cc2c1cnn2-c1ccc(F)cc1 (centres unmarked) is higher in “hERG current change (%, negative = inhibition) at 10uM” value: -0.859% for the first, 4.42% for the second.

For CC1(C)Cc2c(cnn2-c2ccc(F)cc2)C(NC(=O)CCC(F)(F)F)C1 (centres unmarked), the “hERG current change (%, negative = inhibition) at 10uM” value was -42.8%.
